# Measurements: the supplement of paper PMC4466140
# Target: AgAbp1
# Assay: SPOT peptide array binding signal intensity (averaged, normalized) (arbitrary units (background-subtracted, floor 0; scale differs between SH3 domains)); higher = stronger binding of the SH3 domain to the peptide
# Summary of the method: (§1)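 GST-fused SH3 domains, from four yeast species, were produced in E. coli BL21(DE3) and captured on glutathione Sepharose. Membranes of cellulose carrying synthetic 15-mer peptides, in which cysteines had been replaced by serines, were exposed to each domain at 10 μg/ml overnight at 4°C in TBS-based blocking buffer. After anti-GST antibody, an HRP anti-mouse secondary and luminol, spots were imaged and quantified using Genespotter. Binding signal is normalized and background-subtracted spot intensity, averaged over replicates, in arbitrary units that differ between domains.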
row,Binder,SPOT peptide array binding signal intensity
1,NFLRLLIGLPSQNEL,≤ 0
2,SAPDIPPRSPNRNAH,≤ 0

# Target: AgBbc1
# Assay: as above
# Summary of the method: as §1
row,Binder,SPOT peptide array binding signal intensity
1,NFLRLLIGLPSQNEL,4.25
2,SAPDIPPRSPNRNAH,498

# Target: AgBem1-D1
# Assay: as above
# Summary of the method: as §1
row,Binder,SPOT peptide array binding signal intensity
1,NFLRLLIGLPSQNEL,132
2,SAPDIPPRSPNRNAH,≤ 0

# Target: AgBzz1-D1
# Assay: as above
# Summary of the method: as §1
row,Binder,SPOT peptide array binding signal intensity
1,NFLRLLIGLPSQNEL,17.5
2,SAPDIPPRSPNRNAH,34.5

# Target: AgBzz1-D2
# Assay: as above
# Summary of the method: as §1
row,Binder,SPOT peptide array binding signal intensity
1,NFLRLLIGLPSQNEL,6.5
2,SAPDIPPRSPNRNAH,≤ 0

# Target: AgCyk3
# Assay: as above
# Summary of the method: as §1
row,Binder,SPOT peptide array binding signal intensity
1,NFLRLLIGLPSQNEL,3.5
2,SAPDIPPRSPNRNAH,≤ 0

# Target: AgFus1
# Assay: as above
# Summary of the method: as §1
row,Binder,SPOT peptide array binding signal intensity
1,NFLRLLIGLPSQNEL,950
2,SAPDIPPRSPNRNAH,≤ 0

# Target: AgHof1
# Assay: as above
# Summary of the method: as §1
row,Binder,SPOT peptide array binding signal intensity
1,NFLRLLIGLPSQNEL,31.5
2,SAPDIPPRSPNRNAH,≤ 0

# Target: AgHse1
# Assay: as above
# Summary of the method: as §1
row,Binder,SPOT peptide array binding signal intensity
1,NFLRLLIGLPSQNEL,2760
2,SAPDIPPRSPNRNAH,≤ 0

# Target: AgLsb1
# Assay: as above
# Summary of the method: as §1
row,Binder,SPOT peptide array binding signal intensity
1,NFLRLLIGLPSQNEL,≤ 0
2,SAPDIPPRSPNRNAH,324

# Target: AgLsb4
# Assay: as above
# Summary of the method: as §1
row,Binder,SPOT peptide array binding signal intensity
1,NFLRLLIGLPSQNEL,248
2,SAPDIPPRSPNRNAH,328

# Target: AgMyo5
# Assay: as above
# Summary of the method: as §1
row,Binder,SPOT peptide array binding signal intensity
1,NFLRLLIGLPSQNEL,2.75
2,SAPDIPPRSPNRNAH,≤ 0

# Target: AgNbp2
# Assay: as above
# Summary of the method: as §1
row,Binder,SPOT peptide array binding signal intensity
1,NFLRLLIGLPSQNEL,39
2,SAPDIPPRSPNRNAH,3.5

# Target: AgRvs167
# Assay: as above
# Summary of the method: as §1
row,Binder,SPOT peptide array binding signal intensity
1,NFLRLLIGLPSQNEL,2
2,SAPDIPPRSPNRNAH,36.3

# Target: AgSho1
# Assay: as above
# Summary of the method: as §1
row,Binder,SPOT peptide array binding signal intensity
1,NFLRLLIGLPSQNEL,263
2,SAPDIPPRSPNRNAH,≤ 0

# Target: AgSla1-D1-D2
# Assay: as above
# Summary of the method: as §1
row,Binder,SPOT peptide array binding signal intensity
1,NFLRLLIGLPSQNEL,50
2,SAPDIPPRSPNRNAH,≤ 0

# Target: AgSla1-D3
# Assay: as above
# Summary of the method: as §1
row,Binder,SPOT peptide array binding signal intensity
1,NFLRLLIGLPSQNEL,4.5
2,SAPDIPPRSPNRNAH,≤ 0

# Target: CaAbp1-D1
# Assay: as above
# Summary of the method: as §1
row,Binder,SPOT peptide array binding signal intensity
1,NFLRLLIGLPSQNEL,≤ 0
2,SAPDIPPRSPNRNAH,≤ 0

# Target: CaAbp1-D2
# Assay: as above
# Summary of the method: as §1
row,Binder,SPOT peptide array binding signal intensity
1,NFLRLLIGLPSQNEL,≤ 0
2,SAPDIPPRSPNRNAH,4.5

# Target: CaBbc1
# Assay: as above
# Summary of the method: as §1
row,Binder,SPOT peptide array binding signal intensity
1,NFLRLLIGLPSQNEL,≤ 0
2,SAPDIPPRSPNRNAH,575

# Target: CaBem1-D1
# Assay: as above
# Summary of the method: as §1
row,Binder,SPOT peptide array binding signal intensity
1,NFLRLLIGLPSQNEL,≤ 0
2,SAPDIPPRSPNRNAH,1

# Target: CaBzz1-D1
# Assay: as above
# Summary of the method: as §1
row,Binder,SPOT peptide array binding signal intensity
1,NFLRLLIGLPSQNEL,39
2,SAPDIPPRSPNRNAH,85

# Target: CaBzz1-D2
# Assay: as above
# Summary of the method: as §1
row,Binder,SPOT peptide array binding signal intensity
1,NFLRLLIGLPSQNEL,37
2,SAPDIPPRSPNRNAH,≤ 0

# Target: CaCyk3
# Assay: as above
# Summary of the method: as §1
row,Binder,SPOT peptide array binding signal intensity
1,NFLRLLIGLPSQNEL,4
2,SAPDIPPRSPNRNAH,3

# Target: CaFus1
# Assay: as above
# Summary of the method: as §1
row,Binder,SPOT peptide array binding signal intensity
1,NFLRLLIGLPSQNEL,2560
2,SAPDIPPRSPNRNAH,≤ 0

# Target: CaHof1
# Assay: as above
# Summary of the method: as §1
row,Binder,SPOT peptide array binding signal intensity
1,NFLRLLIGLPSQNEL,1.5
2,SAPDIPPRSPNRNAH,≤ 0

# Target: CaHse1
# Assay: as above
# Summary of the method: as §1
row,Binder,SPOT peptide array binding signal intensity
1,NFLRLLIGLPSQNEL,156
2,SAPDIPPRSPNRNAH,9.75

# Target: CaLsb1
# Assay: as above
# Summary of the method: as §1
row,Binder,SPOT peptide array binding signal intensity
1,NFLRLLIGLPSQNEL,2.5
2,SAPDIPPRSPNRNAH,0.25

# Target: CaLsb4
# Assay: as above
# Summary of the method: as §1
row,Binder,SPOT peptide array binding signal intensity
1,NFLRLLIGLPSQNEL,3
2,SAPDIPPRSPNRNAH,4890

# Target: CaMyo5
# Assay: as above
# Summary of the method: as §1
row,Binder,SPOT peptide array binding signal intensity
1,NFLRLLIGLPSQNEL,8.25
2,SAPDIPPRSPNRNAH,≤ 0

# Target: CaNbp2
# Assay: as above
# Summary of the method: as §1
row,Binder,SPOT peptide array binding signal intensity
1,NFLRLLIGLPSQNEL,259

# Target: CaRvs167
# Assay: as above
# Summary of the method: as §1
row,Binder,SPOT peptide array binding signal intensity
1,NFLRLLIGLPSQNEL,72

# Target: CaRvs167-3
# Assay: as above
# Summary of the method: as §1
row,Binder,SPOT peptide array binding signal intensity
1,NFLRLLIGLPSQNEL,143

# Target: CaSho1
# Assay: as above
# Summary of the method: as §1
row,Binder,SPOT peptide array binding signal intensity
1,NFLRLLIGLPSQNEL,731

# Target: CaSla1-D1-D2
# Assay: as above
# Summary of the method: as §1
row,Binder,SPOT peptide array binding signal intensity
1,NFLRLLIGLPSQNEL,≤ 0

# Target: CaSla1-D3
# Assay: as above
# Summary of the method: as §1
row,Binder,SPOT peptide array binding signal intensity
1,NFLRLLIGLPSQNEL,41.2

# Target: ScAbp1
# Assay: as above
# Summary of the method: as §1
row,Binder,SPOT peptide array binding signal intensity
1,NFLRLLIGLPSQNEL,≤ 0

# Target: ScBbc1
# Assay: as above
# Summary of the method: as §1
row,Binder,SPOT peptide array binding signal intensity
1,NFLRLLIGLPSQNEL,0.5

# Target: ScBem1-D1
# Assay: as above
# Summary of the method: as §1
row,Binder,SPOT peptide array binding signal intensity
1,NFLRLLIGLPSQNEL,18

# Target: ScBzz1-D1
# Assay: as above
# Summary of the method: as §1
row,Binder,SPOT peptide array binding signal intensity
1,NFLRLLIGLPSQNEL,19

# Target: ScBzz1-D2
# Assay: as above
# Summary of the method: as §1
row,Binder,SPOT peptide array binding signal intensity
1,NFLRLLIGLPSQNEL,21

# Target: ScCyk3
# Assay: as above
# Summary of the method: as §1
row,Binder,SPOT peptide array binding signal intensity
1,NFLRLLIGLPSQNEL,101

# Target: ScFus1
# Assay: as above
# Summary of the method: as §1
row,Binder,SPOT peptide array binding signal intensity
1,NFLRLLIGLPSQNEL,1020

# Target: ScHof1
# Assay: as above
# Summary of the method: as §1
row,Binder,SPOT peptide array binding signal intensity
1,NFLRLLIGLPSQNEL,1.5

# Target: ScHse1
# Assay: as above
# Summary of the method: as §1
row,Binder,SPOT peptide array binding signal intensity
1,NFLRLLIGLPSQNEL,2880

# Target: ScLsb1
# Assay: as above
# Summary of the method: as §1
row,Binder,SPOT peptide array binding signal intensity
1,NFLRLLIGLPSQNEL,0.75

# Target: ScLsb2
# Assay: as above
# Summary of the method: as §1
row,Binder,SPOT peptide array binding signal intensity
1,NFLRLLIGLPSQNEL,≤ 0

# Target: ScLsb3
# Assay: as above
# Summary of the method: as §1
row,Binder,SPOT peptide array binding signal intensity
1,NFLRLLIGLPSQNEL,276

# Target: ScLsb4
# Assay: as above
# Summary of the method: as §1
row,Binder,SPOT peptide array binding signal intensity
1,NFLRLLIGLPSQNEL,≤ 0

# Target: ScMyo3
# Assay: as above
# Summary of the method: as §1
row,Binder,SPOT peptide array binding signal intensity
1,NFLRLLIGLPSQNEL,4

# Target: ScMyo5
# Assay: as above
# Summary of the method: as §1
row,Binder,SPOT peptide array binding signal intensity
1,NFLRLLIGLPSQNEL,≤ 0

# Target: ScNbp2
# Assay: as above
# Summary of the method: as §1
row,Binder,SPOT peptide array binding signal intensity
1,NFLRLLIGLPSQNEL,53

# Target: ScPex13
# Assay: as above
# Summary of the method: as §1
row,Binder,SPOT peptide array binding signal intensity
1,NFLRLLIGLPSQNEL,≤ 0

# Target: ScRvs167
# Assay: as above
# Summary of the method: as §1
row,Binder,SPOT peptide array binding signal intensity
1,NFLRLLIGLPSQNEL,11.7

# Target: ScSho1
# Assay: as above
# Summary of the method: as §1
row,Binder,SPOT peptide array binding signal intensity
1,NFLRLLIGLPSQNEL,1160

# Target: ScSla1-D1-D2
# Assay: as above
# Summary of the method: as §1
row,Binder,SPOT peptide array binding signal intensity
1,NFLRLLIGLPSQNEL,≤ 0

# Target: ScSla1-D3
# Assay: as above
# Summary of the method: as §1
row,Binder,SPOT peptide array binding signal intensity
1,NFLRLLIGLPSQNEL,8.5

# Target: SpAbp1-D1
# Assay: as above
# Summary of the method: as §1
row,Binder,SPOT peptide array binding signal intensity
1,NFLRLLIGLPSQNEL,1

# Target: SpBbc1
# Assay: as above
# Summary of the method: as §1
row,Binder,SPOT peptide array binding signal intensity
1,NFLRLLIGLPSQNEL,3.75

# Target: SpBzz1-D1
# Assay: as above
# Summary of the method: as §1
row,Binder,SPOT peptide array binding signal intensity
1,NFLRLLIGLPSQNEL,22

# Target: SpBzz1-D2
# Assay: as above
# Summary of the method: as §1
row,Binder,SPOT peptide array binding signal intensity
1,NFLRLLIGLPSQNEL,≤ 0

# Target: SpCyk3
# Assay: as above
# Summary of the method: as §1
row,Binder,SPOT peptide array binding signal intensity
1,NFLRLLIGLPSQNEL,7

# Target: SpHof1
# Assay: as above
# Summary of the method: as §1
row,Binder,SPOT peptide array binding signal intensity
1,NFLRLLIGLPSQNEL,121

# Target: SpHof1-2
# Assay: as above
# Summary of the method: as §1
row,Binder,SPOT peptide array binding signal intensity
1,NFLRLLIGLPSQNEL,31.5

# Target: SpHof1-3
# Assay: as above
# Summary of the method: as §1
row,Binder,SPOT peptide array binding signal intensity
1,NFLRLLIGLPSQNEL,443

# Target: SpHse1
# Assay: as above
# Summary of the method: as §1
row,Binder,SPOT peptide array binding signal intensity
1,NFLRLLIGLPSQNEL,3340

# Target: SpLsb1
# Assay: as above
# Summary of the method: as §1
row,Binder,SPOT peptide array binding signal intensity
1,NFLRLLIGLPSQNEL,≤ 0

# Target: SpLsb4
# Assay: as above
# Summary of the method: as §1
row,Binder,SPOT peptide array binding signal intensity
1,NFLRLLIGLPSQNEL,≤ 0

# Target: SpMyo1
# Assay: as above
# Summary of the method: as §1
row,Binder,SPOT peptide array binding signal intensity
1,NFLRLLIGLPSQNEL,0.5

# Target: SpNbp2
# Assay: as above
# Summary of the method: as §1
row,Binder,SPOT peptide array binding signal intensity
1,NFLRLLIGLPSQNEL,52.5

# Target: SpPex13
# Assay: as above
# Summary of the method: as §1
row,Binder,SPOT peptide array binding signal intensity
1,NFLRLLIGLPSQNEL,52

# Target: SpRvs167
# Assay: as above
# Summary of the method: as §1
row,Binder,SPOT peptide array binding signal intensity
1,NFLRLLIGLPSQNEL,9.83

# Target: SpSla1-D1-D2
# Assay: as above
# Summary of the method: as §1
row,Binder,SPOT peptide array binding signal intensity
1,NFLRLLIGLPSQNEL,4

# Target: SpSla1-D3
# Assay: as above
# Summary of the method: as §1
row,Binder,SPOT peptide array binding signal intensity
1,NFLRLLIGLPSQNEL,8
